High-throughput results as filed in PubChem BioAssay.
RORg inh = qHTS for inhibitors of ROR gamma transcriptional activity; Nuclear receptor ROR-gamma (Mus musculus), P51450; Drosophila S2 Gal4-RORgamma UAS-luciferase reporter, 20 h; Potency, µM (series often up to 53.6 µM), for inactives: at the highest dose activity change, negative = inhibition, hits mostly inhibitors; 310,000 tested, 5.4% active; AID 2551, 2010; note: potency is the fitted concentration of half-maximal effect; % is set by controls: 0 for no effect and ±100 for the full control effect; nearly all actives have a fitted effect of over 60% in size
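Luciferase reporter read in Schneider cells carrying Gal4-RORγ (mouse) and UAS-Photinus luciferase; cells given compound 1 h before 700 uM copper sulfate induction, then incubated 20 h at ambient temperature.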
MBNL1-CUG inh = qHTS Assay for Inhibitors of MBNL1-poly(CUG) RNA binding. TR-FRET MBNL1-His/biotin-(CUG)12 binding, 665/545 ratio. Potency, µM (highest dose often 57.5 µM), for inactives: top-dose activity change, negative = inhibition, usual class: inhibitors. 280,000 tested, 0.036% active. AID 2675, 2010; active = well fitted inhibition curve with a large enough effect in the signal ratio, with a control signal flat, not every such curve was filed as active; inconclusive = small, poorly fitted or top-dose-only effect, or effect the other way, or a change in a side signal; inactive = no such curve, though single readings can be large or run the other way; the % refers to the signal ratio; note: potency is the fitted concentration of half-maximal effect; % is set by controls: 0 for no effect and ±100 for the full control effect
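TR-FRET between His-tagged MBNL1 and biotin-(CUG)12 RNA, detected with Tb anti-His antibody (0.055 ng/ul) and streptavidin-XL665 (5 nM), 60 min at room temperature. Compounds titrated 92 nM to 58 uM; 665/545 nm ratio normalized to buffer and complex controls.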
CBFb-RUNX1 inh = qHTS Assay for Compounds Blocking the Interaction Between CBF-beta and RUNX1 for the Treatment of Acute Myeloid Leukemia | Potency, µM (highest dose often 59.8 µM), for inactives: at the top dose activity, negative = inhibition, hits mostly inhibitors | AID 1477, 2009 | Runt-related transcription factor 1 (Homo sapiens) + Core-binding factor subunit beta … | AlphaScreen CBFb-His/RUNX1-biotin binding, biochemical | 230,000 tested, under 10 active; note: % of control where 0% means no effect
Target sequence (Q01196 whole entry, looked up): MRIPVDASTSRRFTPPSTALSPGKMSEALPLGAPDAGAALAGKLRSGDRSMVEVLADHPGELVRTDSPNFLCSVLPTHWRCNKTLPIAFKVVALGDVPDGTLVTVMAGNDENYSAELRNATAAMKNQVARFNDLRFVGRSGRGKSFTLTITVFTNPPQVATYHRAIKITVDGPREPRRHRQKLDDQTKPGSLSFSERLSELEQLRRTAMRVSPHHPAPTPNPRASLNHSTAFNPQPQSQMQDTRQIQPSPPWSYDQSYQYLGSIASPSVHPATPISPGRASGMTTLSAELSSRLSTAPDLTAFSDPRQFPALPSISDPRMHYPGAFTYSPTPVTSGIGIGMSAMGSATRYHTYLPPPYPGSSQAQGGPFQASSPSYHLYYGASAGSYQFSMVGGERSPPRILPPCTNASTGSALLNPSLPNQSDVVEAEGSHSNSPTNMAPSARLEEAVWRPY
Target sequence (Q13951 whole entry, looked up): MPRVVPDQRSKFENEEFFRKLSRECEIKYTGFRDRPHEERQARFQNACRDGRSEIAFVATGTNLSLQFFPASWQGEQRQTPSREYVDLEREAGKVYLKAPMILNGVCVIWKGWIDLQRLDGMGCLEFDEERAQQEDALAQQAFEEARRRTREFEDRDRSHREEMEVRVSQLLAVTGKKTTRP
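His-tagged CBF-beta and biotinylated RUNX1 (30 nM each) were premixed 20 min at room temperature, exposed to compound for 15 min, then given nickel-chelate and streptavidin AlphaScreen beads (50 ng each). After 90 min, AlphaScreen signal was read.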
Six1-Eya2 blk = qHTS Assay for Inhibitors of the Six1/Eya2 Interaction; Homeobox protein SIX1 (Homo sapiens) + Protein phosphatase EYA2 (Homo sapiens), …; AlphaScreen GST-Six1/His-Eya2 binding, biochemical; active compounds read low; activity change, % (no concentration beside the values); 360,000 tested, 0.56% active; in the data active = activity change below about -65%; inconclusive = mostly about -30% to -63%; note: % is set by controls: 0 for no effect and ±100 for the full control effect
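AlphaScreen with GST-Six1 and His-Eya2 (5X mix: 250 nM and 500 nM), glutathione donor and nickel acceptor beads; buffer 50 mM Tris pH 8.0, 300 mM NaCl, 1 mM TCEP; 1 h at 37 C in the dark.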
VP16 counter = VP16 counterscreen qHTS for inhibitors of ROR gamma transcriptional activity; Potency, µM (doses to about 53.6 µM), for the others: at the top dose activity, negative = inhibition, actives largely listed as inhibitors; 310,000 tested, 3.5% active; Drosophila S2 Gal4-VP16 UAS-luciferase, luminescence, 20 h;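 note: Gal4-VP16 expression switched on by copper sulfate through the metallothionein promoter; potency is the fitted concentration of half-maximal effect; % is set by controls: 0 for no effect and ±100 for the full control effect; nearly all actives have a fitted effect of over 50% in size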
CtBP-E1A blk = qHTS Assay for Inhibitors of the CtBP/E1A Interaction | AID 651724, 2012 | 340,000 tested, 0.49% active | AlphaScreen GST-E1A/His-CtBP binding, 1536-well; active compounds read low | CtBP / adenovirus E1A interaction (AlphaScreen) | activity change, % (test concentration not listed); in the data active = activity change below about -65%; inconclusive = mostly about -30% to -63%; note: % is set by controls: 0 for no effect and ±100 for the full control effect
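GST-E1A and His-tagged CtBP (125 nM each as 5X stock) were preincubated with pin-transferred compound for 2 h at 37 °C in the dark, then glutathione donor and nickel acceptor beads were added for 1 h before AlphaScreen reading.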
The depositor's hits bear a star; ? = inconclusive; . = not tested or not shown; ! = a repeat was not active; [ ] = another dose, or the depositor's remark. An excerpt weighted towards active compounds, which were near 5.5% of everything screened. Unless noted, calls come from the whole dose curve; as a rule, active = well fitted curve in the direction sought with a large enough effect; inconclusive = small, poorly fitted or top-dose-only effect, or another doubt; inactive = no such curve, though single readings can be large; an effect the other way counts as inactive or inconclusive.

SMILES	RORg inh	MBNL1-CUG inh	CBFb-RUNX1 inh	Six1-Eya2 blk	VP16 counter	CtBP-E1A blk
CC(=O)C1=CCC(c2ccc(Cl)c(Cl)c2)N(S(=O)(=O)c2ccc(C)cc2)C1 (configuration not stated)	.	.	.	1	.	1
CN(Cc1ccccc1)C(=O)c1[nH]cnc1C(=O)Nc1nccs1	.	.	.	-74*	.	?
CCOc1cccc(/C=N/NS(=O)(=O)c2ccc(C)c([N+](=O)[O-])c2)c1O	?	13%	-4%	38	3.2µM*	12
Cc1cc(C)nc(-n2nc(C)cc2NC(=O)CN2CCc3ccccc3C2)n1	0.79µM*	4%	0%	-1	2.8µM*	-9
CCN(C(=O)CSc1nnc(-c2ccco2)n1C)c1c(N)n(Cc2ccccc2)c(=O)[nH]c1=O	.	.	.	0	.	6
CC1CCCCC1NC(=O)COC(=O)c1c2c(nc3ccccc13)/C(=C\c1ccco1)CC2 (configuration not stated)	.	.	.	?	.	-12
N=c1n(CC(=O)c2ccc(Br)s2)c2ccccc2n1Cc1ccccc1	10µM*	33%	0%	-2	14µM*	1
O=C(N/N=C/C=C\c1ccccc1[N+](=O)[O-])c1ccccn1	?	?	?	-30	-7%	-8
CO[C@@H]1c2cc(F)ccc2/C(=C\CCOC(=O)C/C=C/c2ccccc2)[C@H]1C	-12%	.	-1%	.	-3%	.
COc1ccc(Cl)cc1-c1n[nH]c(=S)n1C	?	?	7%	-13	2%	4
N[C@](CC1c2ccccc2Oc2ccccc21)(C(=O)O)[C@@H]1C[C@@H]1C(=O)O	17%	.	7%[21.7 µM]	.	4%	.
COC(=O)c1ccccc1NC(=S)NC(=O)c1cccc2ccccc12	4.5µM*	6%	-11%	-15	18µM*	-12
COC(=O)c1ccccc1NC1=C/C(=N\S(=O)(=O)c2cccs2)c2ccccc2C1=O	27%	?	?	-84*!	?	?
O=C(NNC(=S)NC(=O)c1cccnc1)c1ccc(F)cc1	16µM*	.	-1%	-1	?	-3
COc1ccc(NC(=O)COC(=O)CCc2ccc(S(=O)(=O)N3CCOCC3)cc2)cc1Cl	.	.	.	6	.	-16
COc1cc(OC)c(/C=N/n2c(C3CCCCC3)n[nH]c2=S)c(OC)c1	-35%	-10%	.	-1	-2%	3
O=C(NCc1ccc(/C=N\NC(=O)C(=O)Nc2ccccc2Br)o1)C(=O)Nc1ccccc1	11µM*	7%	.	-13	?	.
O=C1N/C(=N/N=C/c2ccc(O)cc2)SC1Cc1ccccc1 (configuration not stated)	-33%	0%	-7%	6	-17%	-14
Cc1ccc(NC(=O)c2cc3nc(C)cc(C)n3n2)cc1	6.3µM*	-8%	-3%	-25	10µM*	?
Fc1ccccc1NC(=S)NN(Cc1ccccc1)c1ccccc1	4.5µM*	-3%	-6%	-4	10µM*	-1
COC(=O)CNC(c1ccccc1)c1cc(Br)ccc1NC(=O)CNC(=O)OCc1ccccc1 (configuration not stated)	36%	-5%	7%	-20	-16%	-8
N#C/C(=N\Nc1ccc(S(=O)(=O)N2CCCCCC2)cc1)C(N)=S	11µM*	?	3%	-6	?	13
CCCCCC(=O)Nc1ccc(Cl)cn1	40%	-5%	0%	3	-13%	13
O=C(N/N=C/c1ccccc1C(=O)O)c1ccncc1	-14%	-1%	.	6	1%	0
